Hits are enriched below; roughly 1.8% of the tested compounds scored in any of these assays.
NOTCH ag – NOTCH pathway agonism; activation, % at 2.5 µM; 15,000 compounds, 0.4% hits; NOTCH signaling luciferase reporter cells, luminescence; in the data active = activation above about 2.2%
luminol inh ctr – luminol signal inhibition, Nox1 inhibitor counter-screen | inhibition, % at 6.7 µM | HRP/luminol/H2O2 chemiluminescence counterscreen | AID 1823 | 16,000 compounds, 0.4% hits; note: reference of the scale not given here
PME-1 Maybridge – PME-1 (human) inhibition, Maybridge primary screen; inhibition, % at 9 µM; Q9Y570; recombinant PME-1, FP-Rh probe fluorescence polarization; AID 2291; 16,000 compounds, 0.5% hits; in the data active = inhibition above about 30%
Target sequence (Q9Y570 whole entry, looked up): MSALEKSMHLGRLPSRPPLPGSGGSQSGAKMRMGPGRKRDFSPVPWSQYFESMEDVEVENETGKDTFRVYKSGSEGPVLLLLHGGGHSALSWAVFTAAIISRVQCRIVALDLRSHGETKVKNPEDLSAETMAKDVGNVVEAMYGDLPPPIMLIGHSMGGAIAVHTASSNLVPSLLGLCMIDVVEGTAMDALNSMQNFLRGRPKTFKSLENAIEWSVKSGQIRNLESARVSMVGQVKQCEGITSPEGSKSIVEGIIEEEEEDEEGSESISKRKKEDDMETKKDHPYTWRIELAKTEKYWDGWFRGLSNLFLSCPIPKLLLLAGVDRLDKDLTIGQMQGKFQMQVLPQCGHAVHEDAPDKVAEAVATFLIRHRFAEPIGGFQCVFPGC
Nox1 inh – blocks human NADPH oxidase 1 activity | AID 1792 | HT29 cells, luminol chemiluminescence ROS | 16,000 compounds, 0.81% hits | inhibition, % at 6.7 µM | Q9Y5S8
Numbers stand for hits; . = inactive; / = not tested or not shown. Cut-off read from the data, not from the text of the source, unless noted: active = inhibition above about 75%; inactive = the rest.

SMILES	NOTCH ag	luminol inh ctr	PME-1 Maybridge	Nox1 inh
Cc1cccc(C(=O)O)c1F	.	.	.	.
O=[N+]([O-])c1ccc(-c2ncn[nH]2)cc1	.	.	.	.
COc1cc(C(=O)Oc2c(Cl)cc(Cl)cc2/C=N/NC(N)=S)cc(OC)c1OC	.	.	34	.
O=S(=O)(Nc1ccccc1N1CCOCC1)c1ccccc1	/	.	.	.
O=C(NNc1nc(-c2cccs2)cs1)c1ccc(Cl)cc1	.	.	.	.
CS(=O)(=O)c1sc(C(N)=O)c2c1C=CCC2	.	.	.	.
O=[N+]([O-])c1cccnc1Sc1ncc2ccccn12	.	.	.	.
Cc1cc(C)c2c(=O)[nH]sc2n1	2.8	.	.	.
COc1cc(C(=O)Oc2ccc(Cl)cc2Cl)cc(OC)c1OC	.	.	.	.
CC(C)(C)c1ccc(-c2noc(C(=O)NNC(=S)Nc3cccc(C(F)(F)F)c3)n2)cc1	.	.	.	.
Cn1c(=O)c2[nH]c([N+](=O)[O-])nc2n(C)c1=O	.	.	.	.
Nc1nc(Nc2ccccc2)n[nH]1	/	.	.	78
COc1cccc(Cc2n[nH]c(=S)n2Cc2ccco2)c1	.	99	.	.
CC(=O)C1=C(C)NC(=O)CC1	.	.	.	.
O=[N+]([O-])c1ccc(-c2ccc(/C=N/Nc3ccccc3)o2)cc1	.	.	.	.
CCC(=O)Nc1cnc(OC)c(C(F)(F)F)c1	.	.	.	.
O=c1[nH]nc(N2CCSCC2)[nH]1	.	.	.	89
N#CCN1CCN(c2nc3ccc(Cl)cc3s2)CC1	.	.	.	.
Cc1cccc(NNC(=O)C2CCC2)c1	.	101	.	.
NC(=O)NCc1ccccn1	.	.	.	.
S=c1[nH]c(=S)c2ccccc2[nH]1	.	77	.	.
N#CCCN(Cc1ccco1)C(=O)Nc1ccc(OC(F)(F)F)cc1	.	.	.	.
Nc1nc(NCc2ccc(-c3cccs3)s2)n[nH]1	.	.	.	.
Cc1ccc(NC(=O)Nc2ccc(C)cc2)cc1	.	.	.	.
CC(C)(C)OC(=O)NCc1n[nH]c(=S)n1C1CC1	.	.	.	.
SMILES	NOTCH ag	luminol inh ctr	PME-1 Maybridge	Nox1 inh
CN1CCN(c2ccc(NC(=O)Nc3ccc(C(F)(F)F)cc3)cc2)CC1	.	.	36	.
Cc1cn(CCC(=O)NC2Cc3ccccc3C2)c2ccccc12	.	.	.	.
CC(C)(C)OC(=O)NCc1n[nH]c(=S)n1-c1ccccc1	.	97	.	.
O=S(=O)(c1ccc(Cl)s1)N1CCN(C(c2ccccc2)c2ccccc2)CC1	6.4	.	.	.
O=C(NNC(=O)C(F)(F)F)c1ccc[nH]1	.	.	.	.
O=[N+]([O-])c1ccc2nc3c(O)c4ccccc4c(O)c3nc2c1	.	.	38	.
C=CCn1c(CSc2ccccc2[N+](=O)[O-])n[nH]c1=S	.	80	.	.
Cc1ccc(S(=O)(=O)NC(=O)Nc2c(C)n(C)n(-c3ccccc3)c2=O)cc1	.	.	.	92
S=c1nc[nH]c2[nH]ncc12	.	80	.	.
N/C(=N/OC(=O)c1cccc(C(F)(F)F)c1)C1COc2ccccc2O1 (centres undefined)	.	.	.	.
C=CCn1c(-c2ccccc2)n[nH]c1=S	.	97	.	.
CCc1nc2c([nH]1)c(=O)n(C)c(=O)n2C	.	.	.	.
CN(C)c1ccc(NC(=O)Nc2cccs2)cc1	.	.	.	92
COc1ccc(S(=O)(=O)Nc2cc(C)c(C)cc2[N+](=O)[O-])c(OC)c1	.	.	33	.
O=C1c2ccc3ccccc3c2-c2cccc3cccc1c23	.	.	40	.
CC1C(c2ccccc2)OCCN1CN1C(=O)c2ccccc2C1=O (centres undefined)	.	.	.	.
COc1nc(Nc2ccccc2)nc(OC)n1	.	.	.	.
CCCCCCSc1n[nH]c(=S)s1	.	96	.	.
CC(C)C(=O)NNc1nc2c(c(=O)n(C)c(=O)n2C)n1Cc1ccc(Cl)cc1	.	.	.	100
